Source: PubChem
A1 inh: inhibitors of the anti-apoptotic protein A1, read as caspase activation | MEF A1-2A-BIM cells, Caspase-Glo 3/7 luminescence, 3 h; percent of clofoctol response, vehicle zero | caspase activation, % (concentration not given with the values) | actives 0.066% (n = 330,000) | AID 2462;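 active = over half of replicate activation scores above 10%, or exactly half above 10 with the replicate mean above 10; inconclusive = replicate mean below 10 yet half the replicates above 10; inactive = over half of replicates below 10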
Beta apoptosis: blocks beta cell apoptosis | INS-1E cytokine-induced death, ATP luminescence, 48 h; percent of positive-control rescue, neutral wells zero | protection from apoptosis, % (no concentration beside the values) | actives 0.8% (n = 300,000) | AID 435005;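 active = Every replicate reaches about 75%, or at least half do and their mean reaches it too, limit read from the data; inconclusive = At least half of replicates reach the limit but their mean does not; inactive = Under half of replicates reach the limit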;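 note: 0% = cytokine-treated negative control wells and 100% = positive control rescue; higher means more ATP so stronger rescue from cytokine killing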
Mdm2 MdmX PPI: human Mdm2/MdmX binding inhibition | inhibition, % at 8 µM | actives 3% (n = 330,000) | SaOS-2 split-luciferase Mdm2/MdmX complementation, luminescence | AID 485346;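 active = inhibition of at least 50% at 8 µM in the primary screen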
697 NFkB inh: lowers PMA/ionomycin-induced NF-kB signal in 697 B cells | 697 B-cell NF-kB luciferase reporter, 16 h | inhibition, % at 4 µM | actives 0.33% (n = 330,000) | AID 435022; in the data active = inhibition above about 35%
Jurkat NFkB inh: inhibitors of the PMA/ionomycin-induced NF-kB reporter in Jurkat cells; PMA/ionomycin-induced NF-kB luciferase reporter, luminescence; inhibition, % at 4 µM; actives 0.53% (n = 330,000); in the data active = inhibition above about 50%
NTR1 agonist: NTR1 (human) agonism; AID 493036; activation, % at 20 µM; NTR1-U2OS beta-arrestin-GFP spot imaging, agonist mode; actives 0.17% (n = 330,000);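 active = activation at or above 40% of the spot to cytoplasm intensity ratio, with at least 20 cells analyzed; inconclusive = wells under 20 cells, flagged as cytotoxic or low count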;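 note: 0% = DMSO without peptide and 100% = 100 nM NTR1 peptide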
Target sequence (P30989 whole entry, looked up): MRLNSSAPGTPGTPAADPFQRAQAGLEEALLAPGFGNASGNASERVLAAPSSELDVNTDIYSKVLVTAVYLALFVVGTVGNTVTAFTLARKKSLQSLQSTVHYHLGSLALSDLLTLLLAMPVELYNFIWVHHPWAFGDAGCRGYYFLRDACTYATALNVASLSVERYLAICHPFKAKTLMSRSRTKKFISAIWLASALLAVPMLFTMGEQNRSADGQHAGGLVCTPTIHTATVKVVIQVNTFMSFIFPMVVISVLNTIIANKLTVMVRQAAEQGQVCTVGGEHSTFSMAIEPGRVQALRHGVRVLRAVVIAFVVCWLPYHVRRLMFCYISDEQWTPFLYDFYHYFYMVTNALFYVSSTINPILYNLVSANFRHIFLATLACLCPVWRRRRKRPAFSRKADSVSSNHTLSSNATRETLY
Jurkat NFkB conf: lowers PMA/ionomycin-induced NF-kB signal in Jurkat cells; shares compounds with Jurkat NFkB inh; Jurkat NF-kB luciferase, 16 h; inhibition, % at 4 µM; actives 27% (n = 2,700);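 active = inhibition reaching about 45% at 4 µM in either replicate, limit read from the data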;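 note: plate controls were PMA/ionomycin stimulated DMSO wells for no effect and unstimulated DMSO wells for full effect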
* marks the source's active call; other numbers are inactive results; ? = inconclusive; · = no result given. A selection: hits, their analogues and other compounds. The true share with any hit is near 3.8%.

SMILES	A1 inh	Beta apoptosis	Mdm2 MdmX PPI	697 NFkB inh	Jurkat NFkB inh	NTR1 agonist	Jurkat NFkB conf
Oc1[nH]c2ccccc2c1N=Nc1nc2ccccc2s1	-3.7	-3.1	-3.8	-226.7	-174.1	-0.1	-91.5
C#CCn1c(O)c(N=NC(=O)CNC(=O)c2cccnc2)c2ccccc21	0.3	-1.7	22.5	-8.5	13.0	0.4	·
COc1ccc(C(=O)N/C(=C/c2cccs2)c2nc3ccccc3[nH]2)cc1OC	1.5	0.8	-0.9	-7.9	-12.8	0.3	·
CCN(CC1CCCO1)C(=O)CCc1nnc(CCc2ccc(OC)cc2)o1 (stereo not given)	0.5	-1.1	-16.6	-66.3	-30.5	-0.3	·
COc1cccc(CNC(=O)CCS(=O)(=O)c2ccccc2Cl)c1	-0.6	-5.1	-14.7	6.9	-2.1	-1.0	·
Cc1ccc(NC(=O)CN2CCN(C)CC2)cc1S(=O)(=O)N1CCOCC1	1.6	-4.2	16.0	-5.2	8.3	0.6	·
C/C(=N\Nc1ccc([N+](=O)[O-])cc1)c1ccc(-n2nncc2C)cc1	-0.6	1.1	-7.6	-20.7	-5.8	-1.9	·
CCCCN(C(=O)c1cnc(C)cn1)c1c(N)n(CCC)c(=O)[nH]c1=O	-0.2	-2.7	15.3	16.1	2.1	-1.2	·
O=C(NNc1ccnc2cc(Cl)ccc12)C1CCCCC1	0.4	127.1*	26.3	-0.5	69.1*	0.0	63.9*
CC(=O)n1cc(CO)c2ccccc21	1.1	·	16.0	11.5	-5.0	0.1	·
CC(C)c1cc(C(=O)Nc2cccc(Cl)c2)no1	-9.5	-1.0	-145.2	-141.5	-231.9	-0.2	-91.4
O=C(Nc1cc2c3c(c1)CC(=O)N3CCC2)c1ccc(Cl)cc1	-0.8	1.8	26.3	1.8	2.0	1.1	·
O=C(Nc1ccc2c(c1)OCO2)c1cnn2c(C(F)(F)F)cc(-c3ccco3)nc12	0.7	0.1	33.5	26.9	1.3	5.3	·
Cc1nn(CSc2c(F)c(F)c(F)c(F)c2F)c(C)c1[N+](=O)[O-]	-0.1	4.3	-17.4	13.8	0.8	-1.9	·
Cc1cccc(C(=O)N2CC(=O)Nc3ccc(F)cc3C2c2ccc(F)cc2)c1 (stereo not given)	0.2	4.9	-29.9	15.4	15.3	3.2	·
COc1ccccc1NC(=O)CN1CCN(C(=O)C2CCCO2)CC1 (stereo not given)	-0.1	0.0	6.2	-8.3	-3.4	-0.1	·
Cc1ccc(O)c(NC(=O)c2cc(-c3ccccc3Cl)on2)c1	-2.5	-1.2	-37.2	-39.3	51.0*	5.8	35.5
COCCN1C(=O)N[C@@H](c2cccs2)C(C(C)=O)=C1C	0.8	-6.5	8.6	5.1	-1.5	-4.7	·
CC(=O)O[C@H]1C(=O)[C@]2(C)[C@H]([C@H](OC(=O)c3ccccc3)[C@]3(O)C[C@H](OC(=O)[C@H](O)[C@@H](NC(=O)c4ccccc4)c4ccccc4)C(C)=C1C3(C)C)[C@]1(OC(C)=O)CO[C@@H]1C[C@@H]2O	-0.5	17.3	45.3	-18.5	70.9*	0.4	64.8*
c1ccc(-c2nc(N3CCOCC3)c3ccccc3n2)nc1	0.2	30.8	43.1	-39.5	-16.1	-0.5	·
O=C(Oc1c(Cl)cc(Cl)c2ccccc12)N1CCCC1	0.2	27.0	1.7	-1.5	7.0	-2.3	·
CCOc1ccc(NC(=O)CSc2nc(=O)n(Cc3cccnc3)c3c2CCC3)cc1	-0.7	·	23.2	-5.5	-10.8	-0.3	·
Cc1ccc(S(=O)(=O)N2CC(=O)N3CCN(CCN)C3C2)cc1 (stereo not given)	0.1	-4.2	11.4	9.3	5.2	-0.8	·
O=C(Nc1ccccc1)N1CCC(c2nc(-c3ccc(S(=O)(=O)N4CCOCC4)cc3)no2)CC1	-0.1	13.8	39.7	-81.5	52.9*	-1.4	19.1
COc1ccc(C2C3=C(CC(C)(C)CC3=O)Nc3cc4c(cc32)OCO4)cc1 (stereo not given)	0.3	-11.1	4.8	10.7	-4.5	3.8	·
SMILES	A1 inh	Beta apoptosis	Mdm2 MdmX PPI	697 NFkB inh	Jurkat NFkB inh	NTR1 agonist	Jurkat NFkB conf
Cc1ccc(C)c(NC(=S)N2CCC(NC(=O)c3ccccc3)CC2)c1	0.8	4.3	24.9	13.5	-1.2	0.5	·
COc1ccc(C2=NS(=O)(=O)N(C)C(C(=O)Nc3ccc(C(C)=O)cc3)=C2)cc1OC	0.0	3.3	2.9	-27.6	15.2	4.9	·
CC(=O)c1cccc(NC(=O)C2=CC(c3ccc4c(c3)OCO4)=NS(=O)(=O)N2C)c1	0.6	3.7	8.8	5.9	12.0	1.1	·
Cc1nc2ccccc2c(=O)n1/N=C/c1ccc(O)cc1O	-0.6	-5.3	10.2	-17.8	6.1	0.4	·
CCn1cc(CCCC(=O)NCc2ccc(OC)cc2)c2ccccc21	-0.4	-5.6	25.2	-0.9	10.7	1.6	·
CC(C)(C)C(CN1CCCC1)OC(=O)c1ccccc1 (stereo not given)	-4.1	-0.1	5.8	7.5	-3.1	-0.1	·
COc1ccc(CN2CCC(C(=O)Nc3ccc(Oc4ccccc4)nc3)CC2)cc1F	0.9	·	1.6	-12.9	29.4	0.3	·
COc1ccccc1NC(=O)CN1CCN(C2c3ccccc3-c3ccccc32)CC1	-0.1	3.9	38.2	-6.6	15.0	7.2	·
Cc1ccsc1/C=N/Nc1cccc(C(=O)O)c1	-9.0	-1.1	-40.5	8.8	55.9*	-0.7	6.8
O=C(CN1C(=O)/C(=C/c2cccc(Br)c2)SC1=S)NC1=NCCS1	-0.2	-3.4	26.6	7.7	-5.6	3.4	·
C=CCN(C(=O)C1CC(=O)N(C2CCCC2)C1)c1nc(-c2ccc(S(C)(=O)=O)cc2)cs1 (stereo not given)	-1.0	10.7	-39.7	-13.0	-59.4	7.0	·
c1ccc(-c2cc3c(ccc4nonc43)nn2)cc1	-6.4	4.6	-30.7	-47.2	-22.0	1.1	·
CCc1ccc(Oc2ncnc(N)c2[N+](=O)[O-])cc1	0.8	-2.7	12.6	-2.2	-0.1	0.8	·
Cc1cc(N(C)C)ccc1N=Nc1ccc2ncccc2c1	-6.9	-5.0	-118.1	-182.8	-164.6	7.4	-104.6
O=C(O)c1ccc(Nc2cc(Cl)c3nonc3c2[N+](=O)[O-])cc1	-0.9	-0.5	-20.9	15.4	-15.7	0.9	·
O=C(CSC(=S)N1CCCC1)N/N=C/c1c(O)[nH]c(=S)[nH]c1=O	0.8	-3.2	-19.9	15.4	-5.7	2.0	·
CCOCCCNC(=O)c1cc2c(=O)n3cccc(C)c3nc2n1C	-0.9	8.4	44.1	-11.8	58.0*	-0.3	44.0
Cc1ccc(CNC(=O)C2CCC(=O)N(CCc3ccccc3)C2)s1 (stereo not given)	0.9	-6.8	18.9	-12.9	-4.3	1.4	·
Cc1cccc(NC(=O)CN2CCN(C(=O)c3ccc(-c4nc5ccccc5s4)o3)CC2)c1C	·	·	-12.7	-83.5	-46.1	16.1	·
CCC(=O)c1ccc(OCC(=O)Nc2ccccc2N2CCCCC2)cc1	-0.3	0.3	21.3	-10.8	51.4*	3.4	10.8
CC1C(=O)OC(c2ccc(Cl)cc2)C(C)(C)C1=O (stereo not given)	0.0	-3.6	-7.1	-5.4	-26.4	0.3	·
CC1(C)CC(=O)c2c(O)cc(OCc3ccc(Br)cc3)cc2O1	0.8	5.9	-105.8	-137.0	-152.6	0.8	-68.5
